An excerpt weighted towards active compounds, which were near 3.8% of everything screened.
ATXN viability = reduces viability in counter-screen for ATXN expression inhibitors; AID 651635; S2 cells (HEK-293 line with an ATXN2-luciferase reporter) viability, CellTiter-Fluor protease fluorescence, 24 h; Potency, µM (doses to about 56.7 µM), actives largely listed as cytotoxic; 400,000 compounds, 0.49% hits; also: nearly all actives have a fitted effect of over 40% in size
HT1080-NT tox = kills 2HG-producing HT-1080-NT fibrosarcoma cells; HT-1080-NT fibrosarcoma viability, CellTiter-Glo ATP luminescence, 48 h; Potency, µM (highest dose often 46.1 µM), for inactives: at the top dose activity, negative = less viability, most hits filed as cytotoxic; 360,000 compounds, 1.6% hits; AID 686970;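 also: NT is the 2HG producing partner of a matched IDH1 knockdown line; 0% = DMSO-treated cells and -100% = media-only wells without cells; nearly all actives have a fitted effect of over 55% in size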
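Toxicity toward the 2HG-producing NT line was scored as %Activity, normalised to DMSO and no-cell wells, from CellTiter-Glo luminescence after 48 hours' treatment.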
ATXN2 expr inh = inhibitors of ATXN2 expression. HEK-293 ATXN2-luciferase reporter, luminescence, 24 h. Potency, µM (top dose mostly 57 µM), for the others: at the highest dose activity change, negative = inhibition, usual class: inhibitors. 360,000 compounds, 0.72% hits; also: % is scaled to controls: 0 for no effect and ±100 for the full control effect; nearly all actives have a fitted effect of over 55% in size
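qHTS (up to 57 uM final) was run with 24 h compound exposure of reporter cells at 37 °C. Each well was multiplexed: SteadyGlo luminescence measured ATXN2-luciferase expression after a fluorogenic Gly-Phe-AFC viability readout (25 uM final).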
HT1080 IDH1KD tx = kills HT-1080 cells with IDH1 knockdown; HT-1080 IDH1 knockdown viability, ATP luminescence, 48 h; Potency, µM (titrated, usually from 46.1 µM), for the others: at the highest dose activity, negative = toxicity, actives largely listed as cytotoxic; 360,000 compounds, 2% hits;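 also: 0% = DMSO wells and -100% = cell-free medium wells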
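Using the IDH1-knockdown HT-1080 line run in the same batch and compound series as the NT line, viability after 48 h at 37 °C was determined by CellTiter-Glo luminescence and expressed as % activity.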
TGFb inhibitor = inhibitors of TGF-b signaling | HepG2 CAGA-GFP TGF-b/SMAD3 reporter, GFP fluorescence, 18 h; TGF-beta stimulated, 500 pg/mL final | Potency, µM (titrated, usually from 46.1 µM), for inactives: top-dose activity, negative = inhibition, usual class: inhibitors | 410,000 compounds, 1.2% hits | AID 588855; also: % is scaled to controls: 0 for no effect and ±100 for the full control effect; nearly all actives have a fitted effect of over 65% in size
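Using HEPG2 CAGA-GFP reporter cells at 1000 cells/well, we pinned test compounds, stimulated with recombinant TGF-beta (500 pg/mL final) and measured total well GFP after 18 h.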
HepG2 viability = kills HepG2 cells in TGF-b inhibitor counter-screen; HepG2 CAGA-GFP viability, ATP luminescence, 18 h; Potency, µM (highest dose often 46.1 µM), for the others: at the top dose activity change, negative = cytotoxicity, usual class: cytotoxic; 410,000 compounds, 0.76% hits
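HepG2 CAGA-GFP cells (1000/well, DMEM with 1% FBS) received compound, then TGF-beta at 500 pg/mL final, and were incubated 18 hours at 37 degrees C. Viability was read by CellTiter-Glo luminescence. Media-only wells were set as complete cell-killing and DMSO as no toxicity.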
Starred values were filed as active, the others as inactive; i = inactive; ? = inconclusive; . = no result shown; ! = not active in a repeat; [ ] = remark or other dose. Calls follow the shape of the dose curve; as a rule, active = well fitted curve in the direction sought with a large enough effect; inconclusive = small, poorly fitted or top-dose-only effect, or another doubt; inactive = no such curve, though single readings can be large; an effect the other way counts as inactive or inconclusive. Potency is read from the fitted curve at half-maximal effect.

SMILES | ATXN viability | HT1080-NT tox | ATXN2 expr inh | HT1080 IDH1KD tx | TGFb inhibitor | HepG2 viability
CCOC(=O)CSc1nnc(-c2ccccc2NC(=O)c2ccccc2)o1 | i | 12% | -13% | -3%[9.24 µM] | 0% | 4%
Cc1cc(N2CCOCC2)nc(SCc2c(Cl)cccc2Cl)n1 | i | -18% | -13% | -19% | 11µM* | -24%
O=C(NCc1ccncc1)C1Cc2c(-c3ccccc3Oc3ccccc3)ccnc2O1 (stereo unspecified) | ? | ? | 0% | -3% | 14µM* | -57%
Cc1ccc2nc(-c3ccccn3)c(N)n2c1 | i | -27% | 0% | ? | 17% | 10µM*
CCCCCCCCC(=O)NC(NC(=S)N1CCOCC1)C(Cl)(Cl)Cl (stereo unspecified) | i | ? | -19% | 11µM* | ? | -73%
Cc1ccc(NC(=S)NNC(=O)c2c([N+](=O)[O-])c(C)nn2C)cc1 | i | 5.6µM* | -2% | 5µM* | -2% | -3%
CCOc1ccc(CNC(=O)c2cccc(NC(=O)N3CCSc4ncccc43)c2)cc1OC | . | . | . | . | -1% | -21%
COc1ccc(N2CCN(S(=O)(=O)CCNC(=O)c3ccc(C(F)(F)F)cc3)CC2)cc1 | . | . | . | . | 30% | 1%
COc1ccc(C(=O)c2ccc(Cl)cc2)cc1 | ? | ? | 20% | 6% | ? | -3%
C=CCN1c2ccccc2[C@]23C[C@@H](C(=O)OC)N(C(=O)OCC)C2=NC(C(=O)OC)=C(C(=O)OC)[C@H]13 | i | 5% | 2% | 7% | ? | -43%
CCOC(=O)c1cnc2c(ccc3ccccc32)c1NCCCN(C)C | i | ? | -3% | 21µM* | ? | -38%
CCCCN(CC)C(=O)CSc1nc2n[nH]c(C)c2c(=N)n1-c1ccc(CC)cc1 | . | . | . | . | 1.4µM* | -69%
CC(C)(C)c1nnc(NS(=O)(=O)c2cc(Cl)ccc2Cl)s1 | i | -1% | 0% | -2% | -28% | -5%
O=Cc1cn(CCOc2ccccc2)c2ccccc12 | ? | -2% | . | -5% | ? | -62%
CCOc1ccc(-c2nnc(SCC(=O)NCCc3ccccc3)nc2-c2ccc(OCC)c(OC)c2)cc1OC | . | . | . | . | ? | -18%
O=C(Nc1ccc(N2CCCCC2)cc1)c1ccc([N+](=O)[O-])o1 | ? | 4.6µM* | 4% | 2.3µM* | ? | -68%
CC(C)Oc1cc(NC(=O)CS(=O)CC(=O)Nc2cccc(C(F)(F)F)c2)c(Cl)cc1Cl (stereo unspecified) | i | ? | -22% | ? | 11µM* | -114%
CN(c1cccc(NC(=O)CN(c2ccc(C34CC5CC(CC(C5)C3)C4)cc2)S(C)(=O)=O)c1)S(C)(=O)=O | ? | ? | ? | 20µM* | 11µM* | -31%
CN(C(=O)C1CCCN(c2ncnc3c2nc2n3CCCCC2)C1)c1cccc(Cl)c1 (stereo unspecified) | i | ? | -33% | ? | ? | -23%
O=C(/C=C/c1ccco1)NC(=S)Nc1cc(-c2nc3ccccc3s2)ccc1Cl | ? | ? | 0% | ? | 22% | 5%
O=c1c(Cl)cc(Cl)nn1-c1ccccc1 | . | ? | ? | ? | ? | 18µM*
Cc1ccc2c(CSc3nncn3C)cc(=O)oc2c1C | i | 4% | -21% | 12% | 0% | 10µM*
C[C@@H]1Cc2c(O)c(O)cc(O)c2C(=O)O1 | i | -6% | 5% | -3% | 12% | -1%
O=C(O)c1ccccc1[O-].O=C(O)c1ccccc1[O-].[Zn+2] | i | . | . | . | . | .
O=C(COc1ccccc1-c1ccccc1)N/N=C/c1cccc2ccccc12 | ? | 1.3µM* | 0% | 1µM* | ? | -13%
SMILES | ATXN viability | HT1080-NT tox | ATXN2 expr inh | HT1080 IDH1KD tx | TGFb inhibitor | HepG2 viability
COc1ccc(CNS(=O)(=O)c2cnc(N)nc2)cc1 | . | . | . | . | 1% | -2%
CCOC(=O)N1C(=O)[C@@](c2ccc(Cl)cc2)(C(C)C)N1C(=O)OCC | . | ? | ? | ? | ? | 16µM*
COc1cccc(C2(CC(=O)N3CCN(c4ccccc4O)CC3)CC(=O)N(C3CCCC3)C2=O)c1 (stereo unspecified) | i | . | . | . | . | .
CSCC[C@H](NC(=O)OC(C)(C)C)C(=O)N/N=C/c1cccc2cccnc12 | i | -11% | 28µM* | ? | -6% | -53%
COC(=O)c1cc(=O)n(CCc2ccc(OC)cc2)c(=Nc2ccc(F)c(Cl)c2)s1 | ? | 21µM* | ? | ? | ? | -40%
COc1cc(C(=O)NS(=O)(=O)c2ccccc2C)ccc1Cc1cn(C)c2ccc(NC(=O)OC3CCCC3)cc12 | i | . | 39µM* | . | . | .
COc1cccc(Cn2nnc(C(=O)NCc3ccc(Cl)cc3Cl)c2N)c1 | i | . | 0% | . | 5% | 6%
COc1ccc(Cl)cc1-c1cc(C(=O)NCc2cc(C(F)(F)F)cc(C(F)(F)F)c2)[nH]n1 | i | 21µM* | -13% | ? | -23% | -46%
Cc1cc(C)c(CSc2ncnc3nc[nH]c23)c(C)c1 | i | -2% | -20% | -2% | -12% | -15%
CCCCNC(=O)c1cccc2c(=O)c(C)c(-c3ccccc3)oc12 | i | -17% | -18% | -14% | -5% | 11%
C/C(=C\c1ccco1)CN1CCOc2ccc(C(C)(O)COc3ccccc3)cc2C1 (stereo unspecified) | i | . | . | . | . | .
Cn1cc(C(=O)NCc2ccc(Cl)cc2)c(=O)c2cc(S(=O)(=O)N3CCCCCC3)ccc21 | i | . | 7% | . | -2% | 3%
Cc1nc2cc(C(F)(F)F)ccc2n1CCNc1nc(-c2ccc(F)cc2)cs1 | i | 8% | -2% | 0% | -23% | -7%
CCCCCCN1C[C@H](n2cc(-c3ccc(F)cc3)nn2)[C@@H](O)C[C@@H]1c1ccccc1 | i | 7% | 1% | 15% | ? | -79%
COc1ccc(C(=O)NCCn2cc(SCC(=O)Nc3ccc(F)cc3)c3ccccc32)cc1 | 32µM* | . | ? | . | ? | -30%
CCCCn1c(=O)[nH]c(=O)c2c1nc(Cn1ncc(Cl)c(Cl)c1=O)n2CCC | ? | 8.2µM* | ? | 12µM* | 6.3µM* | 11µM*
CN1/C(=C/C(=O)c2nc(S(C)(=O)=O)ncc2Cl)C(C)(C)c2ccccc21 | . | ? | ? | 4.6µM* | ? | -122%

Source: PubChem (National Center for Advancing Translational Sciences (NCATS))
